Reference: PubChem BioAssay AID1159580 (chemical genetic matrix, 2015)
About 2,000 (36%) of roughly 5,500 compounds were called active. Not shown: some 18% with an inconclusive outcome. No stated cut-off is given here; in the data, active means normalized growth mostly below about 0.91 (no sharp cut-off); inconclusive means no clear call, values can overlap the other calls; inactive means mostly above about 0.92. This is one part of the list.

Test: chemical genetic growth profiling, strain panel (AID 1159580);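 further: tested at 20 µM; growth read once vehicle control cultures reached saturation at 30 °C; 1 = growth at the plate median or of vehicle wells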
Settings: growth OD

Measured: normalized growth

CC(=O)OC1CC(OC(C)=O)C2(C)C(CC(OC(C)=O)C3(C)C4=CC(=O)OC(=O)C4(C)CCC32)C1(C)C (stereo unspecified)
inactive: S. cerevisiae deletion strains, locus YBR021W, strain FUR4, stronger effect = lower value 1.01 | S. cerevisiae deletion strains, locus YBR229C, strain ROT2, stronger effect = lower value 1 | S. cerevisiae deletion strains, locus YCL029C, strain bik1, stronger effect = lower value 1 | S. cerevisiae deletion strains, locus YDL035C, strain GPR1, stronger effect = lower value 1.01 | S. cerevisiae deletion strains, locus YDL074C, strain BRE1, stronger effect = lower value 1.02 | S. cerevisiae deletion strains, locus YDL101C, strain DUN1, stronger effect = lower value 1.02 | S. cerevisiae deletion strains, locus YDL134C, strain PPH21, stronger effect = lower value 1.02 | S. cerevisiae deletion strains, locus YDL185W, strain tfp1, stronger effect = lower value 1.01 | S. cerevisiae deletion strains, locus YDL192W, strain arf1, stronger effect = lower value 0.982 | S. cerevisiae deletion strains, locus YDR101C, strain arx1, stronger effect = lower value 0.996 | S. cerevisiae deletion strains, locus YDR150W, strain NUM1, stronger effect = lower value 1.01 | S. cerevisiae deletion strains, locus YDR162C, strain NBP2, stronger effect = lower value 1.01 | S. cerevisiae deletion strains, locus YDR318W, strain mcm21, stronger effect = lower value 0.99 | S. cerevisiae deletion strains, locus YDR388W, stronger effect = lower value 1.01 | S. cerevisiae deletion strains, locus YDR502C, strain sam2, stronger effect = lower value 1.02 | S. cerevisiae deletion strains, locus YER110C, stronger effect = lower value 1 | S. cerevisiae deletion strains, locus YER155C, strain BEM2, stronger effect = lower value 0.993 | S. cerevisiae deletion strains, locus YER167W, strain BCK2, stronger effect = lower value 0.995 | S. cerevisiae deletion strains, locus YGL078C, strain dbp3, stronger effect = lower value 1.03 | S. cerevisiae deletion strains, locus YGL086W, strain mad1, stronger effect = lower value 0.998 | S. cerevisiae deletion strains, locus YGL248W, strain PDE1, stronger effect = lower value 1.03 | S. cerevisiae deletion strains, locus YGR078C, strain PAC10, stronger effect = lower value 1.04 | S. cerevisiae deletion strains, locus YGR135W, strain pre9, stronger effect = lower value 1.06 | S. cerevisiae deletion strains, locus YGR252W, strain gcn5, stronger effect = lower value 1.03 | S. cerevisiae deletion strains, locus YHR030C, strain SLT2, stronger effect = lower value 0.999 | S. cerevisiae deletion strains, locus YHR079C, strain IRE1 (second series), stronger effect = lower value 1 | S. cerevisiae deletion strains, locus YHR094C, strain hxt1, stronger effect = lower value 1.01 | S. cerevisiae deletion strains, locus YHR129C, strain ARP1, stronger effect = lower value 1.01 | S. cerevisiae deletion strains, locus YHR200W, strain rpn10, stronger effect = lower value 1.01 | S. cerevisiae deletion strains, locus YIL066C, strain RNR3, stronger effect = lower value 0.99 | S. cerevisiae deletion strains, locus YIL073C, strain SPO22, stronger effect = lower value 1.04 | S. cerevisiae deletion strains, locus YIL125W, strain kgd1, stronger effect = lower value 0.993 | S. cerevisiae deletion strains, locus YIR030C, strain dcg1, stronger effect = lower value 0.999 | S. cerevisiae deletion strains, locus YJL095W, strain BCK1, stronger effect = lower value 1.04 | S. cerevisiae deletion strains, locus YJL134W, strain LCB3, stronger effect = lower value 0.997 | S. cerevisiae deletion strains, locus YJL168C, strain set2, stronger effect = lower value 1 | S. cerevisiae deletion strains, locus YJL187C, strain SWE1 (second series), stronger effect = lower value 1.04 | S. cerevisiae deletion strains, locus YJR043C, strain POL32, stronger effect = lower value 0.99 | S. cerevisiae deletion strains, locus YJR075W, strain HOC1, stronger effect = lower value 1.01 | S. cerevisiae deletion strains, locus YKL009W, strain mrt4, stronger effect = lower value 0.992 | S. cerevisiae deletion strains, locus YKL068W, stronger effect = lower value 1.01 | S. cerevisiae deletion strains, locus YKL085W, strain MDH1 (second series), stronger effect = lower value 0.987 | S. cerevisiae deletion strains, locus YKL085W, strain MDH1, stronger effect = lower value 0.987 | S. cerevisiae deletion strains, locus YKL190W, strain CNB1, stronger effect = lower value 1.01 | S. cerevisiae deletion strains, locus YKR001C, strain vps1, stronger effect = lower value 0.987 | S. cerevisiae deletion strains, locus YLR039C, strain RIC1, stronger effect = lower value 1.02 | S. cerevisiae deletion strains, locus YLR058C, strain SHM2, stronger effect = lower value 1.02 | S. cerevisiae deletion strains, locus YLR102C, strain apc9, stronger effect = lower value 1.01 | S. cerevisiae deletion strains, locus YLR262C, strain YPT6, stronger effect = lower value 0.985 | S. cerevisiae deletion strains, locus YLR268W, strain sec22, stronger effect = lower value 0.981 | S. cerevisiae deletion strains, locus YLR330W, strain CHS5, stronger effect = lower value 1 | S. cerevisiae deletion strains, locus YLR371W, strain rom2, stronger effect = lower value 0.987 | S. cerevisiae deletion strains, locus YLR418C, strain cdc73, stronger effect = lower value 1.03 | S. cerevisiae deletion strains, locus YML016C, strain PPZ1, stronger effect = lower value 1.01 | S. cerevisiae deletion strains, locus YML032C, strain rad52, stronger effect = lower value 1 | S. cerevisiae deletion strains, locus YML124C, strain tub3, stronger effect = lower value 0.998 | S. cerevisiae deletion strains, locus YMR078C, strain ctf18, stronger effect = lower value 1 | S. cerevisiae deletion strains, locus YMR223W, strain ubp8, stronger effect = lower value 1 | S. cerevisiae deletion strains, locus YMR307W, strain GAS1, stronger effect = lower value 0.916 | S. cerevisiae deletion strains, locus YNL067W, strain RPL9B, stronger effect = lower value 1.05 | S. cerevisiae deletion strains, locus YNL233W, strain BNI4, stronger effect = lower value 1.02 | S. cerevisiae deletion strains, locus YNL250W, strain rad50, stronger effect = lower value 1.02 | S. cerevisiae deletion strains, locus YNL271C, strain bni1, stronger effect = lower value 1.01 | S. cerevisiae deletion strains, locus YNL298W, strain CLA4, stronger effect = lower value 1.01 | S. cerevisiae deletion strains, locus YNL307C, strain MCK1, stronger effect = lower value 1.02 | S. cerevisiae deletion strains, locus YNR052C, strain pop2, stronger effect = lower value 1.03 | S. cerevisiae deletion strains, locus YOL006C, strain TOP1, stronger effect = lower value 0.98 | S. cerevisiae deletion strains, locus YOL012C, strain htz1 0.765 | S. cerevisiae deletion strains, locus YOL147C, strain pex11, stronger effect = lower value 1 | S. cerevisiae deletion strains, locus YOR061W, strain CKA2, stronger effect = lower value 0.994 | S. cerevisiae deletion strains, locus YOR069W, strain VPS5, stronger effect = lower value 1.01 | S. cerevisiae deletion strains, locus YOR136W, strain idh2, stronger effect = lower value 1.01 | S. cerevisiae deletion strains, locus YOR144C, strain elg1, stronger effect = lower value 0.996 | S. cerevisiae deletion strains, locus YOR184W, strain ser1, stronger effect = lower value 0.978 | S. cerevisiae deletion strains, locus YOR316C, strain cot1, stronger effect = lower value 1.01 | S. cerevisiae deletion strains, locus YPR119W, strain clb2, stronger effect = lower value 1.01 | S. cerevisiae deletion strains, locus YPR141C, strain kar3, stronger effect = lower value 1.01 | S. cerevisiae deletion strains, locus YPR163C, strain tif3, stronger effect = lower value 1.02 | S. cerevisiae deletion strains, locus YPR167C, strain met16, stronger effect = lower value 1.01 | S. cerevisiae deletion strains, strain wtn01, stronger effect = lower value 0.975 | S. cerevisiae strains, strain wild type, stronger effect = lower value 1
